Drawing on article PMC11006913, this text covers binding signal for 22 sequences.

Holding throughout (test): PBM; 200 nM protein, PBS
Conditions in all cases: dsDNA, one strand shown

For assay [1], the target named is PROP1 (Homo sapiens, UniProt O75360 56-141).
For assay [2], the target named is PROP1 (Homo sapiens, UniProt O75360 56-141, R99H).
The target in assay [3] is PROP1 (Homo sapiens, UniProt O75360 56-141, F88S).
PROP1 (Homo sapiens, UniProt O75360 56-141, F88S), sequence (O75360 56-141 F88S): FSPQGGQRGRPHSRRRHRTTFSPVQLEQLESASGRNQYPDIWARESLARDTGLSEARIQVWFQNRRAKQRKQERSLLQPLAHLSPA

PROP1 (Homo sapiens, UniProt O75360 56-141), sequence (O75360 56-141): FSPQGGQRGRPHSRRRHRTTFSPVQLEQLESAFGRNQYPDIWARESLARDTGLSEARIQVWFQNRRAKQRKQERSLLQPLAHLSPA
PROP1 (Homo sapiens, UniProt O75360 56-141, R99H), sequence (O75360 56-141 R99H): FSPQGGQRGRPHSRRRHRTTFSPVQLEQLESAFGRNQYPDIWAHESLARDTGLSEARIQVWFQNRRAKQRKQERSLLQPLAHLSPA

Regarding GGAACGCC, the binding signal with PROP1 [1] is 6.7 upbm affinity estimate (log intensity, higher = more binding, comparable within an allelic series); in the assay with PROP1 [2] it was 6.87 upbm affinity estimate (log intensity, higher = more binding, comparable within an allelic series); with PROP1 [3], 6.68 upbm affinity estimate (log intensity, higher = more binding, comparable within an allelic series).
As for CCGCACCC, the binding signal was 6.68 upbm affinity estimate (log intensity, higher = more binding, comparable within an allelic series) with PROP1 [1]; 6.9 upbm affinity estimate (log intensity, higher = more binding, comparable within an allelic series) with PROP1 [2]; 6.69 upbm affinity estimate (log intensity, higher = more binding, comparable within an allelic series) with PROP1 [3].
Regarding GCTCGGAC, the binding signal is 6.55 upbm affinity estimate (log intensity, higher = more binding, comparable within an allelic series) with PROP1 [1]; 6.66 upbm affinity estimate (log intensity, higher = more binding, comparable within an allelic series) with PROP1 [2]; 6.68 upbm affinity estimate (log intensity, higher = more binding, comparable within an allelic series) with PROP1 [3].
Consider GGCTGACC, for which the binding signal with PROP1 [1] is 6.72 upbm affinity estimate (log intensity, higher = more binding, comparable within an allelic series); with PROP1 [2], 6.74 upbm affinity estimate (log intensity, higher = more binding, comparable within an allelic series); with PROP1 [3] it was 6.56 upbm affinity estimate (log intensity, higher = more binding, comparable within an allelic series).
As to GACAGGGC, the binding signal was 6.65 upbm affinity estimate (log intensity, higher = more binding, comparable within an allelic series) in the assay with PROP1 [1]; 6.63 upbm affinity estimate (log intensity, higher = more binding, comparable within an allelic series) with PROP1 [2]; 6.47 upbm affinity estimate (log intensity, higher = more binding, comparable within an allelic series) with PROP1 [3].
Regarding CCCGGGAA, the binding signal in the assay with PROP1 [1] is 6.78 upbm affinity estimate (log intensity, higher = more binding, comparable within an allelic series); with PROP1 [2] it was 6.79 upbm affinity estimate (log intensity, higher = more binding, comparable within an allelic series); with PROP1 [3] it was 6.66 upbm affinity estimate (log intensity, higher = more binding, comparable within an allelic series).
For GGAGCAGA, the binding signal with PROP1 [1] was 6.75 upbm affinity estimate (log intensity, higher = more binding, comparable within an allelic series); with PROP1 [2], 6.89 upbm affinity estimate (log intensity, higher = more binding, comparable within an allelic series); with PROP1 [3], 6.82 upbm affinity estimate (log intensity, higher = more binding, comparable within an allelic series).
In the case of GCCATGGC, the binding signal in the assay with PROP1 [1] was 6.94 upbm affinity estimate (log intensity, higher = more binding, comparable within an allelic series); with PROP1 [2], 6.8 upbm affinity estimate (log intensity, higher = more binding, comparable within an allelic series); with PROP1 [3], 6.74 upbm affinity estimate (log intensity, higher = more binding, comparable within an allelic series).
With AAAAATTT, the binding signal is 8.27 upbm affinity estimate (log intensity, higher = more binding, comparable within an allelic series) in the assay with PROP1 [1]; 7.95 upbm affinity estimate (log intensity, higher = more binding, comparable within an allelic series) in the assay with PROP1 [2]; 7.46 upbm affinity estimate (log intensity, higher = more binding, comparable within an allelic series) with PROP1 [3].
As for CGCGAACC, the binding signal with PROP1 [1] was 6.6 upbm affinity estimate (log intensity, higher = more binding, comparable within an allelic series); with PROP1 [2] it was 6.67 upbm affinity estimate (log intensity, higher = more binding, comparable within an allelic series); with PROP1 [3], 6.71 upbm affinity estimate (log intensity, higher = more binding, comparable within an allelic series).
Take GCATCTCC: the binding signal in the assay with PROP1 [1] was 6.85 upbm affinity estimate (log intensity, higher = more binding, comparable within an allelic series); in the assay with PROP1 [2], 6.93 upbm affinity estimate (log intensity, higher = more binding, comparable within an allelic series); with PROP1 [3], 6.57 upbm affinity estimate (log intensity, higher = more binding, comparable within an allelic series).
Regarding AGCCTGGC, the binding signal is 6.55 upbm affinity estimate (log intensity, higher = more binding, comparable within an allelic series) with PROP1 [1]; 6.87 upbm affinity estimate (log intensity, higher = more binding, comparable within an allelic series) with PROP1 [2]; 6.67 upbm affinity estimate (log intensity, higher = more binding, comparable within an allelic series) in the assay with PROP1 [3].
In the case of CGATGCCC, the binding signal was 6.76 upbm affinity estimate (log intensity, higher = more binding, comparable within an allelic series) with PROP1 [1]; 6.86 upbm affinity estimate (log intensity, higher = more binding, comparable within an allelic series) in the assay with PROP1 [2]; 6.71 upbm affinity estimate (log intensity, higher = more binding, comparable within an allelic series) with PROP1 [3].
In the case of GTGCGCCA, the binding signal with PROP1 [1] was 6.79 upbm affinity estimate (log intensity, higher = more binding, comparable within an allelic series); with PROP1 [2], 6.83 upbm affinity estimate (log intensity, higher = more binding, comparable within an allelic series); in the assay with PROP1 [3], 6.75 upbm affinity estimate (log intensity, higher = more binding, comparable within an allelic series).
As for AATATGAA, the binding signal with PROP1 [1] is 8.47 upbm affinity estimate (log intensity, higher = more binding, comparable within an allelic series); in the assay with PROP1 [2], 8.01 upbm affinity estimate (log intensity, higher = more binding, comparable within an allelic series); with PROP1 [3], 7.42 upbm affinity estimate (log intensity, higher = more binding, comparable within an allelic series).
Take ATGCCAGC: the binding signal with PROP1 [1] was 6.71 upbm affinity estimate (log intensity, higher = more binding, comparable within an allelic series); with PROP1 [2] it was 6.77 upbm affinity estimate (log intensity, higher = more binding, comparable within an allelic series); with PROP1 [3], 6.73 upbm affinity estimate (log intensity, higher = more binding, comparable within an allelic series).
Consider CCGGGCTA, for which the binding signal with PROP1 [1] is 6.87 upbm affinity estimate (log intensity, higher = more binding, comparable within an allelic series); with PROP1 [2], 6.89 upbm affinity estimate (log intensity, higher = more binding, comparable within an allelic series); with PROP1 [3] it was 6.52 upbm affinity estimate (log intensity, higher = more binding, comparable within an allelic series).
Consider AGTCTGCG, for which the binding signal is 6.67 upbm affinity estimate (log intensity, higher = more binding, comparable within an allelic series) with PROP1 [1]; 6.73 upbm affinity estimate (log intensity, higher = more binding, comparable within an allelic series) with PROP1 [2]; 6.68 upbm affinity estimate (log intensity, higher = more binding, comparable within an allelic series) with PROP1 [3].
In the case of ATTACTAA, the binding signal with PROP1 [1] is 9.85 upbm affinity estimate (log intensity, higher = more binding, comparable within an allelic series); in the assay with PROP1 [2], 9.4 upbm affinity estimate (log intensity, higher = more binding, comparable within an allelic series); with PROP1 [3], 7.62 upbm affinity estimate (log intensity, higher = more binding, comparable within an allelic series).
Turning to AACTAAAT, the binding signal with PROP1 [1] was 9.34 upbm affinity estimate (log intensity, higher = more binding, comparable within an allelic series); in the assay with PROP1 [2], 8.6 upbm affinity estimate (log intensity, higher = more binding, comparable within an allelic series); in the assay with PROP1 [3], 7.5 upbm affinity estimate (log intensity, higher = more binding, comparable within an allelic series).
On to AGGCTCCG, for which the binding signal is 6.78 upbm affinity estimate (log intensity, higher = more binding, comparable within an allelic series) with PROP1 [1]; 6.73 upbm affinity estimate (log intensity, higher = more binding, comparable within an allelic series) with PROP1 [2]; 6.8 upbm affinity estimate (log intensity, higher = more binding, comparable within an allelic series) with PROP1 [3].
For the sequence GATAGTTA, the binding signal in the assay with PROP1 [1] is 8.6 upbm affinity estimate (log intensity, higher = more binding, comparable within an allelic series); with PROP1 [2] it was 8.09 upbm affinity estimate (log intensity, higher = more binding, comparable within an allelic series); with PROP1 [3], 7.39 upbm affinity estimate (log intensity, higher = more binding, comparable within an allelic series).
